Assay results published in ChEMBL document CHEMBL3988442, “University of Dundee, Small-Polar-MMV Screening Library” (2021).
About 13,000 (27%) of roughly 48,000 compounds showed an effect of 50% or more. This is one part of the list.

test system: Wolbachia pipientis; assay: Anti-Wolbachia Cell-Based Screen; format: functional; parameters: scale not given: in the data most compounds retested in dose-response had high values; conditions: 5 µM

| SMILES | Percent Effect [%] |
| --- | --- |
| CSc1nc2ncc3c(=O)n(C)ccc3n2n1 | 108.2 |
| Cc1cc(NCCSc2nccn2C)n2ncnc2n1 | 81.57 |
| CCSc1cc(C(=O)NC(C)c2cccc(N3CCOC3=O)c2)ccn1 (configuration not stated) | -4.217 |
| COCCN1C(=O)C2(CCC(C(=O)Nc3cccc(C)c3)CC2)N=C1C (configuration not stated) | -14.6 |
| O=C(N[C@@H]1CCN(C(=O)c2ccc(F)cc2Cl)C[C@H]1O)c1ccccn1 | -3.407 |
| CNC(=O)CCc1cccc(OC2CCCC2)c1 | 6.693 |
| CC(C)c1ccc(S(=O)(=O)N2CCCC3(CCCN3S(C)(=O)=O)C2)cc1 (configuration not stated) | 108.3 |
| COCCC(=O)N1CCC2(CC1)CC(c1ccccc1)CN(C1CC1)C2 (configuration not stated) | -1.605 |
| CC(C)CC(C)NC1CCN(c2cccc(-c3cscn3)c2)CC1 (configuration not stated) | -3.86 |
| CN(C(=O)NC1CC1)C1CCN(c2ccc(Cl)cc2)CC1 | 95.01 |
| CCOCCN1CCC(c2cnccn2)CC1 | 103.5 |
| CC(NCCCc1cnn(C)c1)c1ccc(Br)s1 (configuration not stated) | 0.1879 |
| COCc1nn(Cc2ccc(Cl)s2)c(=O)o1 | 85.2 |
| CC(C(=O)NC1CC1)S(=O)(=O)Cc1noc(C(C)(C)C)n1 (configuration not stated) | 12.74 |
| Cc1nccn1CC1CCCN1S(=O)(=O)Cc1ccccc1F (configuration not stated) | -7.214 |
| Cc1cc(C)n(CC2CCCN2CCc2ccncc2)n1 (configuration not stated) | -8.858 |
| CC(C(=O)N1CCN(c2cnccn2)CC1)n1cncn1 (configuration not stated) | -0.9189 |
| Cc1cnc(C(=O)N2C[C@H]3CN(Cc4cccs4)C[C@H]3C2)cn1 | 71.69 |
| Cc1ccccc1CN1CCN(C(=O)CN2CCOC2=O)CC1 | -7.914 |
| Br.COc1ccc(OCCc2cc(C3CCN(CC(C)C)C3)n[nH]2)cc1 (configuration not stated) | 140.6 |
| CN(C)Cc1cc(=O)n2c(n1)CN(C(=O)Cc1cccs1)CCC2.O=C(O)C(F)(F)F | 4.562 |
| COc1ccc(CN(C)Cc2ccnc(C3CCCO3)n2)cc1 (configuration not stated) | 120.3 |
| Cc1ccc(C2(CN3CCCC3)CCNCC2)nc1 | 5.469 |

| SMILES | Percent Effect [%] |
| --- | --- |
| CCn1cc(NC(=O)NCC(c2cccs2)N(C)C)cn1 (configuration not stated) | -11.74 |
| Cc1ccc(Cl)cc1NC(=O)Cn1cc(C(=O)O)ccc1=O | 11.02 |
| COCCN1CC2(CCCN(Cc3cc(=O)c(OC)co3)C2)CCC1=O (configuration not stated) | 3.181 |
| CC(O)CN1CCN(C(=O)c2ccn(-c3cccc(Cl)c3)n2)CC1 (configuration not stated) | 1.72 |
| Cc1ccc(CN2C(=O)CC[C@]23CC[C@@H](NCC2CCOC2)CC3)cc1.O=C(O)C(F)(F)F (some centres not stated) | -23.04 |
| COCc1nccc(C2CCCN(Cc3cccc(C#N)c3)C2)n1 (configuration not stated) | -9.239 |
| CC(C)(O)CSCCNC(=O)c1ccc(F)cc1Cl | -9.614 |
| c1cnn(CC2CCCN2c2ncnc3c2CCC3)c1 (configuration not stated) | -39.95 |
| CCn1c(CN(C)C)nnc1C1CCN(Cc2ccccc2)CC1 | 3.823 |
| O=C([C@H]1COC[C@H]2CN(c3ccncn3)C[C@H]21)N1CCCC1 | -2.247 |
| Cc1nc(N)ncc1C(=O)N1CCCC(CCc2ccccc2F)C1 (configuration not stated) | 102.1 |
| O=C(NCc1cc(F)ccc1F)Nc1ccn(CC(F)F)n1 | -16.02 |
| COc1ccccc1OCCNC(=O)NCC(C)C | -1.191 |
| CCN(Cc1ccc2c(c1)OCO2)Cc1nc2c(cnn2C)c(=O)[nH]1 | 112.4 |
| CCOc1ccc(NC(C)C(=O)NCCc2cccs2)cc1CO (configuration not stated) | -30.37 |
| CCn1c(C)nnc1SCCNC(=O)CC1CCc2ccccc21 (configuration not stated) | -3.198 |
| CN(C)C(=O)c1ccc(OC2CCOCC2)cc1 | 14.67 |
| CC(=O)N1CCC(C(=O)NCc2cc[nH]n2)(c2ccccc2)CC1 | 107.6 |
| COc1ccccc1C(=O)N1CCCC1Cn1cc(C)cn1 (configuration not stated) | -4.126 |
| CC1c2ncc(COc3cccnc3)n2CCN1C(=O)Cc1ccco1.O=C(O)C(F)(F)F (configuration not stated) | 6.97 |
| Cc1nc(CN2CCCC2c2c(C)nn(C)c2Cl)no1 (configuration not stated) | -6.071 |
| Cc1nc(CN(C)C(=O)Nc2cccc(C)c2C)no1 | 98.94 |
| COCCN(Cc1nccs1)C(=O)c1cc(-c2ccc(C)o2)n[nH]1 | -13.35 |

| SMILES | Percent Effect [%] |
| --- | --- |
| CC1CCCN(c2ccc(C(N)=O)cc2NC(=O)CC2=CCNCC2)C1 (configuration not stated) | 16.61 |
| Cc1nn(C)c(N2CCOCC2)c1CNCC1CCCN1C (configuration not stated) | -4.188 |
| CC(=O)N1CCC2(CC1)CN(C(=O)c1ccc3c(c1)OCCO3)C2 | -18.73 |
| Cc1ccccc1N1CCN(C(=O)Cc2ccc3c(c2)OCO3)CC1=O | -22.32 |
| CN(Cc1cccs1)C(=O)CN(C)C1CCc2ccccc21 (configuration not stated) | 8.524 |
| CC(C)(C)OC(=O)N1CSC[C@@H]1C(=O)NCc1ccc(C#N)cc1 | -6.965 |
| Cc1cc(C)c(C(=O)Nc2cccc(CN3CCC(CO)CC3)c2)o1 | 132.4 |
| Cc1ccccc1SC1CCN(C(=O)C2CNC(=O)N2)CC1 (configuration not stated) | 2.436 |
| CN(Cc1noc2c1CCCC2)C(=O)CN1C(=O)CSc2ccccc21 | 0.5887 |
| Cc1cc(C)n(C2CCCN(C(=O)c3cn4cccnc4n3)C2)n1 (configuration not stated) | 140.9 |
| CC(O)C1CCN(Cc2nccn2CC(F)(F)F)CC1 (configuration not stated) | -9.918 |
| CCC(=O)NCC(=O)NCC(C)(C)c1cccc(Br)c1 | 13.04 |
| Cc1cc(NC(=O)NCC(C)N2CCOCC2)n(C)n1 (configuration not stated) | 113 |
| CC(=O)N1CCCN(C(=O)NCCCNS(C)(=O)=O)CC1 | -1.689 |
| CCc1ccc(C2CCCN2C(=O)CNC(=O)CCC(C)C)o1 (configuration not stated) | 9.018 |
| CCN(CC)c1ncccc1CNCc1ccc(-c2ccn[nH]2)s1 | 103.4 |
| COCCN1CCCC12CCN(Cc1cncn1C)CC2.O=C(O)C(F)(F)F.O=C(O)C(F)(F)F | -4.301 |
| COc1ccc(CN2CCCn3cnc(COCC4CC4)c3C2)cc1.O=C(O)C(F)(F)F | -1.756 |
| CNC(=O)[C@@H]1C[C@H]2CN(Cc3ccc(C)o3)C[C@H]2N1C(C)=O | 14.16 |
| COc1ccc(OC)c(C2CCN(C3CCN(C(C)=O)CC3)C2)c1 (configuration not stated) | -1.425 |
| O=C(c1cc(C2CCCCC2)no1)N1C[C@H]2C[C@H](O)C[C@H]2C1 | 95.88 |
